Source: PubChem
FEN1 inh-1: qHTS Assay for the Inhibitors of Human Flap endonuclease 1 (FEN1); 0.35% of 390,000 active; AID 588795, 2011; Recombinant FEN1 flap cleavage, fluorescence, 15 min; Potency, µM (series often up to 114 µM), for the others: at the highest dose activity change, negative = inhibition, hits mostly inhibitors; also: % is scaled to controls: 0 for no effect and ±100 for the full control effect; nearly all actives have a fitted effect of over 65% in size
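Quantitative HTS format: each compound was titrated, incubated with 10 nM nuclease for 15 min at room temperature, then challenged with flap substrate at 50 nM final. Signal change over 15 min gave concentration–effect curves.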
Pol eta inh-1: qHTS for Inhibitors of Polymerase Eta; DNA polymerase eta (Homo sapiens), Q9Y253; recombinant Pol eta, fluorescent DNA replication assay; Potency, µM (highest dose often 114 µM), without a hit: at the top dose activity change, negative = inhibition, most hits filed as inhibitors; 1.2% of 390,000 active; also: % is scaled to controls: 0 for no effect and ±100 for the full control effect
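Fluorescent replication assay: 50 nM final substrate added after a 15 min room-temperature compound preincubation with 10 nM enzyme. Signal taken at 0 min and again at 10 min.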
Pol kappa inh-1: qHTS for Inhibitors of Polymerase Kappa; 0.53% of 400,000 active; purified Pol kappa, fluorescent DNA synthesis assay, 10 min; DNA polymerase kappa (Homo sapiens), Q9UBT6; Potency, µM (top dose mostly 107 µM), for the others: at the top dose activity, negative = inhibition, most hits filed as inhibitors; also: % is scaled to controls: 0 for no effect and ±100 for the full control effect
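Fluorescent qHTS in 1536-well format: enzyme (10 nM) and compound sat 15 min at room temperature before 50 nM substrate (final) was added. Signal taken at 0 and 10 min; no-enzyme buffer wells were negative controls.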
POLB inh: qHTS Assay for Inhibitors of DNA Polymerase Beta. Pol beta primer extension/strand displacement, fluorescence kinetic. P06746. Potency, µM (top dose mostly 114 µM), inactives show at the highest dose activity change, negative = inhibition, usual class: inhibitors. AID 485314, 2010. 1.3% of 340,000 active; also: % is scaled to controls: 0 for no effect and ±100 for the full control effect
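Kinetic readout of DNA synthesis with strand displacement by Pol beta. Compound and 10 nM enzyme sit 15 min at room temperature; 50 nM substrate starts the reaction, read immediately and at 10 min.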
TDP1 inh: qHTS Assay for Inhibitors of Tyrosyl-DNA Phosphodiesterase (TDP1); 0.28% of 350,000 active; Potency, µM (top dose mostly 130 µM), for the others: at the highest dose activity change, negative = inhibition, hits mostly inhibitors; Tyrosyl-DNA phosphodiesterase 1 (Homo sapiens), Q9NUW8; recombinant TDP1, AlphaScreen DNA substrate cleavage; also: % is scaled to controls: 0 for no effect and ±100 for the full control effect; nearly all actives have a fitted effect of over 40% in size
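Recombinant E. coli-expressed Tdp1 (1 nM) preincubated with compound 15 min at RT, then 5'-biotin/3'-phosphotyrosine-FITC DNA substrate (15 nM) added for 5 min. AlphaScreen beads (10 ug/ml) added, 10 min RT; tyrosine-FITC cleavage read as signal loss.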
POLI inh: qHTS for Inhibitors of Polymerase Iota. DNA polymerase iota (Homo sapiens), Q9UNA4. Pol iota fluorescent replication assay, 10 min. Potency, µM (titrated, usually from 115 µM), for the others: top-dose activity, negative = inhibition, most hits filed as inhibitors. 1% of 390,000 active. AID 588590, 2011
Target sequence (Q9UNA4 whole entry, looked up): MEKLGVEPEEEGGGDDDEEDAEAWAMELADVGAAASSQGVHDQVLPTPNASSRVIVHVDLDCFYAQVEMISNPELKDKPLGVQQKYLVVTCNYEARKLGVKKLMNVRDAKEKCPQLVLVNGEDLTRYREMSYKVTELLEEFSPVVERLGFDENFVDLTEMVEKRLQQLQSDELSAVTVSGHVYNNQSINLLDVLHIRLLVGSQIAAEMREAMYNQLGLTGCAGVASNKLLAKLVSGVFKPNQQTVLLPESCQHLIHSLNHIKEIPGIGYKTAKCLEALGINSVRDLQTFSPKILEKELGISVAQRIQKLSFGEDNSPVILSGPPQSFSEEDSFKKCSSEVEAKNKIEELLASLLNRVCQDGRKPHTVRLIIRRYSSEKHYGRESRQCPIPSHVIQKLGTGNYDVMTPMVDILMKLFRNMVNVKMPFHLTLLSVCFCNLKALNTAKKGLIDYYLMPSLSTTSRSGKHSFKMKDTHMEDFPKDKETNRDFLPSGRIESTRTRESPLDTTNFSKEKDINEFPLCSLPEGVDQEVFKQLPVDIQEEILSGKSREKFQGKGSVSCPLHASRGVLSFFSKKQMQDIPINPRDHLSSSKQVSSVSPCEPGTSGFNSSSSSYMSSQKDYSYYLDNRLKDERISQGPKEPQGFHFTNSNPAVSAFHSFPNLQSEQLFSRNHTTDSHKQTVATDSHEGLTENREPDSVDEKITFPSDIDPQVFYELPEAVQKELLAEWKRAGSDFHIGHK
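Pol iota at 10 nM preincubated 15 min with compounds at room temperature; reaction started with fluorescent substrate, 50 nM final. Fluorescence read kinetically at 0 and 10 min; buffer-only wells as negative control.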
Pol kappa inh-2: qHTS for Inhibitors of Polymerase Kappa: Confirmatory Assay for Cherry-picked Compounds; shares compounds with Pol eta inh-1; purified Pol-kappa, fluorescent strand-displacement substrate; Potency, µM, usual class: inhibitors; 76% of 920 active
Pol eta inh-2: qHTS for Inhibitors of Polymerase Eta: Confirmatory Assay for Cherry-picked Compounds; shares compounds with Pol eta inh-1; Pol eta primer extension, TAMRA/BHQ fluorescence, 10 min; Potency, µM, hits mostly inhibitors; 64% of 2,600 active; AID 720502, 2013
FEN1 inh-2: qHTS Assay for the Inhibitors of FEN1: Confirmatory Assay for Cherry-picked Compounds; shares compounds with FEN1 inh-1; FEN1 flap cleavage, TAMRA/BHQ2 fluorogenic DNA substrate; Potency, µM, actives largely listed as inhibitors; AID 720498, 2013; 79% of 880 active; also: nearly all actives have a fitted effect of over 60% in size
* marks the source's active call; other numbers are inactive results; ? = inconclusive; . = no result given; [ ] = dose if it differs, or a comment. This is a sample that favours compounds with a hit; in the whole collection about 2.4% have one here. Calls follow the shape of the dose curve; as a rule, active = well fitted curve in the direction sought with a large enough effect; inconclusive = small, poorly fitted or top-dose-only effect, or another doubt; inactive = no such curve, though single readings can be large; an effect the other way counts as inactive or inconclusive. Potency is read from the fitted curve at half-maximal effect.

SMILES	FEN1 inh-1	Pol eta inh-1	Pol kappa inh-1	POLB inh	TDP1 inh	POLI inh	Pol eta inh-2	FEN1 inh-2	others
O=C(Nc1ccccc1F)c1oc2ccccc2c1NC(=O)C12CC3CC(CC(C3)C1)C2	10%	-5%	-2%	-3%	6%	3%	.	.
CN=c1scc(C)n1/N=C/c1ccc(O)c(O)c1O	79µM*	3.5µM*	13µM*	5µM*	-2%	7.9µM*	54*	34*
COc1ccc2c3c(c(=O)oc2c1)C1O[C@](CCCCN2C(=O)c4ccccc4C2=O)(Cc2cc(OC)c(OC)cc21)O3	.	.	.	-25%[22.9 µM]	.	.	.	.
O=C1NC(=S)S/C1=C\c1cc(Cl)cc(Cl)c1O	?	35µM*	?	.	.	32µM*	.	85*	Pol kappa inh-2=24*
COc1ccc(C(=O)Nc2ccc(-c3nnc4n3CCCCC4)cc2)cc1OC	-3%	3%	?	32µM*	9%	?	.	.	Pol kappa inh-2=17*
Cc1cccc(NC(=O)CN2C(=O)C3(SCC(=O)N3c3ccccc3)c3ccccc32)c1 (stereo not given)	-11%	-15%	-3%	-4%	5%	2%	.	.
CCOc1cc(/C=C(\C#N)C(=O)Nc2cccc(C(=O)O)c2)ccc1OCc1ccccc1Cl	?	56µM*	0%	-2%	79µM*	?	?	?
O=C(Nc1cc(C(=O)Nc2ccccc2C(=O)O)cc(C(=O)Nc2ccccc2C(=O)O)c1)c1ccccc1	25µM*	14µM*	?	6%	0%	?	30*	34*
CN=C1C=CC(=C(c2ccc(N(C)C)cc2)c2ccc(N(C)C)cc2)C=C1	.	.	-6%[19.4 µM]	.	.	.	.	.
CCCCC1=CC2=C(c3ccco3)C(=O)C(C)(OC(=O)c3ccc(OC)cc3)C(=O)C2=CN1CCc1c[nH]c2ccccc12 (stereo not given)	.	.	.	.	6%[12.3 µM]	.	.	.
O=C(O)c1cc(S(=O)(=O)N2CCCCC2)ccc1N1CCOCC1	2%	-20%	-13%	.	-5%	-7%	.	.
COc1cc(-c2cc(=O)c3c(O)cc(O)cc3o2)ccc1O	?	-27%	-7%[60.1 µM]	?	10%	12%	.	.
O=c1c(-c2ccccc2)n[nH]c2ccccc12	-3%	2%	-16%	-8%	-3%	5%	.	.
Nc1nc(C23CC4CC(CC(C4)C2)C3)[nH]c(=O)n1	?	6%	-13%	2%	1%	18%	.	34*
COc1cc(/C=C(\C#N)c2nc3ccc(C)cc3[nH]2)cc([N+](=O)[O-])c1O	50µM*	22µM*	-42%	45µM*	9%	?	76*	?	Pol kappa inh-2=24*
Cc1ccc2c(c1)C(=O)[C@]1(O)CCN(c3ccccc3)C1=N2	.	.	13%[60.1 µM]	.	2%	.	.	.
O=C1CN(C(=O)COC(=O)c2ccc([N+](=O)[O-])s2)c2ccccc2N1	?	22µM*	-11%	.	3%	?	?	7.6*
O=C(NN1C(=O)/C(=C/c2ccc(O)cc2)SC1=S)c1cccc(O)c1	-3%	3%	-26%	-15%	.	?	.	?
O=C(O)CN1C(=O)/C(=C\c2cc(Br)ccc2OCc2ccc([N+](=O)[O-])cc2)SC1=S	?	28µM*	71µM*	28µM*	.	40µM*	?	85*	Pol kappa inh-2=27*
COc1cc(NS(=O)(=O)c2ccc(NC(=S)NC(=O)c3sc4cc(F)ccc4c3Cl)cc2)nc(OC)n1	?	45µM*	1%	32%	1%	?	43*	?
Cc1cc(C)c2c(=N)c3ccccc3n(CCCCCCCCn3c4ccccc4c(=N)c4c(C)cc(C)nc43)c2n1	7.1µM*	?	-35%	.	.	?	.	5.4*
CC(=O)c1sc2nc(CSc3nnnn3-c3ccccc3)[nH]c(=O)c2c1C	79µM*	10µM*	?	13µM*	8%	11µM*	67*	?
O=[N+]([O-])c1ccc2c([N+](=O)[O-])ccc3c2c1CC3	.	14µM*	.	.	.	.	76*	?
COc1ccccc1N1C(=N)S/C(=C\c2ccc(-c3ccccc3C(=O)O)o2)C1=O	45µM*	14µM*	50µM*	79µM*	11µM*	20µM*	30*	?	Pol kappa inh-2=19*
C=CCOc1ccc(Br)cc1/C=C1/SC(=Nc2ccc(C(=O)O)cc2)NC1=O	25µM*	20µM*	-18%	?	79µM*	?	85*	?
SMILES	FEN1 inh-1	Pol eta inh-1	Pol kappa inh-1	POLB inh	TDP1 inh	POLI inh	Pol eta inh-2	FEN1 inh-2	others
Cc1ccc(NC(=O)C(=O)NCC(c2ccc3c(c2)OCO3)N2CCOCC2)cc1C (stereo not given)	0%	-5%	-5%[60.1 µM]	15%	-2%	8%	.	.
CC1CCN(C(=O)COC(=O)c2ccc([N+](=O)[O-])o2)CC1	?	50µM*	-6%	.	0%	50µM*	?	6*
Cc1ccc(S(=O)(=O)/N=C(\N)Nc2nc(C)c3ccccc3n2)cc1	-4%	?	-4%	-11%	0%	-8%	.	.
COc1ccccc1NC(=O)Nc1cnccn1	0%	-1%	-13%	-20%	5%	30%	.	.
O=C(O)c1cc(Cl)ccc1-c1ccc(/C=C/c2cc(C(F)(F)F)[nH]c(=O)n2)o1	?	50µM*	?	-30%	-5%	?	38*	60*
COc1cccc(C2c3c(ncn(-c4cccc(F)c4)c3=N)Oc3ccc4ccccc4c32)c1 (stereo not given)	.	.	.	.	4%	.	.	.
